PRC2 inh – EZH2/PRC2 methyltransferase inhibitors, primary screen, biochemical, DELFIA time-resolved fluorescence, single point | PRC2 H3K27 methylation, DELFIA TRF, 1 h | inhibition, % at 12.5 µM | 0.35% of 57,000 active | AID 651548, 2012;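 active = mean inhibition of replicates at least 50% and every single replicate also reaching 50%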;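 note: dimethyl H3K27 on biotinylated H3 21-44 peptide detected by antibody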
Target sequence (Q15910 whole entry, looked up): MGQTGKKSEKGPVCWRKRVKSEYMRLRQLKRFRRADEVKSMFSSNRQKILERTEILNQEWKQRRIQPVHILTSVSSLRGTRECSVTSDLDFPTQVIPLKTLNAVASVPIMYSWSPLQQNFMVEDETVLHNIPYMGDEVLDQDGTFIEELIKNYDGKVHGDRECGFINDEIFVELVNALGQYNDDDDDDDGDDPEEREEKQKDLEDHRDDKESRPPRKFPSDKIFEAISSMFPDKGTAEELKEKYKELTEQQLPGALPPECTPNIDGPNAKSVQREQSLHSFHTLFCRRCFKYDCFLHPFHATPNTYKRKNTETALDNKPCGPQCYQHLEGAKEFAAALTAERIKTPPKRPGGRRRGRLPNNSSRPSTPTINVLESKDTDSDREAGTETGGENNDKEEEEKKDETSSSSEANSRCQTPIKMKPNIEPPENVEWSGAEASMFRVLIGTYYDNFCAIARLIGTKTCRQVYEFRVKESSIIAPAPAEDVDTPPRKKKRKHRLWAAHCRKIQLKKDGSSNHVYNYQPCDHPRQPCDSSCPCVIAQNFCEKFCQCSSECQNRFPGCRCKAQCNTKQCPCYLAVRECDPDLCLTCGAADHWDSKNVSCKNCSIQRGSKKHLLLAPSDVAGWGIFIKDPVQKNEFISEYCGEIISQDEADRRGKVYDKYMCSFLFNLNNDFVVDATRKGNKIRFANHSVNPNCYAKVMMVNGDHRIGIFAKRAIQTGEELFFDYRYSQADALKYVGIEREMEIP
A number is an active result; – = inactive. This is one part of a sample in which hits are shown more often than they occur.

SMILES	PRC2 inh
N#Cc1cc2c(nc1SCC(=O)Nc1cccc(F)c1)CCCC2	–
COc1cccc(OCC(=O)Nc2ccc(Sc3ccc([N+](=O)[O-])cc3)cc2)c1	–
COC(=O)c1sccc1S(=O)(=O)Nc1ccc(-c2cn3c(n2)SCC3)cc1	–
COC(=O)c1ccccc1NC(=O)c1ccc(NC(=O)COc2ccccc2C)cc1	–
Cc1ccc(-c2noc(CN(C(=O)c3ccc([N+](=O)[O-])cc3)C(C)C)n2)cc1	–
CCc1ccc2nc(N3C(=O)C(=O)C(C(=O)c4ccco4)C3c3cc(OC)ccc3OC)sc2c1 (stereo not given)	–
CCN(CC(=O)Nc1ccc(I)cc1)S(=O)(=O)c1ccc(C)cc1	–
O=c1c(-c2ccc(O)cc2)coc2cc(O)cc(O)c12	–
O=c1c(O[C@@H]2O[C@H](CO)[C@H](O)[C@H](O)[C@H]2O)c(-c2ccc(O)cc2)oc2cc(O)cc(O)c12	–
O=c1c(OC2OCC(O)C(O)C2O)c(-c2ccc(O)c(O)c2)oc2cc(O)cc(O)c12 (stereo not given)	99
COc1c(O)cc2c(c1O)[C@H]1O[C@H](CO)[C@@H](O)[C@H](O)[C@@H]1OC2=O	–
O=c1c(O)c(-c2ccc(O)c(O)c2)oc2cc(O)cc(O)c12	62
O=C1C[C@@H](c2ccc(O)cc2)Oc2cc(O)c([C@@H]3O[C@H](CO)[C@@H](O)[C@H](O)[C@H]3O)c(O)c21	–
O=C(NC1CC1)C1=C[C@H](c2csc3ccccc23)C[C@H](OCc2ccc(CO)cc2)O1	–
Cc1ccc2c(CC(=O)Nc3cccc([N+](=O)[O-])c3)coc2c1C	51
O=C(CCCCCCC(=O)Nc1ccccc1O)N/N=C/c1ccc(-c2ccccc2)c(F)c1	51
COc1cc(O)c2c(=O)c(OC3OC(CO[C@@H]4O[C@@H](C)[C@H](O)[C@@H](O[C@@H]5O[C@@H](C)[C@H](O)[C@@H](O)[C@H]5O)[C@H]4O)C(O)C(O)C3O)c(-c3ccc(O)cc3)oc2c1 (stereo not given in full)	–
CCc1ccc(-c2cn3c4ccccc4nc3n2CCN2CCOCC2)cc1	–
Cc1c(Cl)cccc1NC(=S)N1CCCN(c2nc3ccc(Cl)cc3s2)CC1	–
Cc1cc(C)c(S(=O)(=O)N(C)CC(=O)Nc2cccc([N+](=O)[O-])c2)c(C)c1	–
COc1cc(C2NC(=S)NC(C)=C2C(=O)Nc2ccccc2C)c(Br)cc1OCC(=O)O (stereo not given)	–
Cc1cc(C)cc(NC(=O)CN(c2ccc(Cl)cc2Cl)S(C)(=O)=O)c1	–
Cc1ccc2c(CC(=O)NCc3ccco3)coc2c1C	–
COc1ccc2[nH]c3c(OC)ncnc3c2c1	–
Cc1ccc(NC(=O)c2c(NC(=O)CN3CCOCC3)sc3c2CCC3)c(C)c1	–
SMILES	PRC2 inh
CC1CCC2(C)C(CC(O)C(O)C2(O)CO)C1(C)CCc1ccoc1 (stereo not given)	–
C[C@@H]1CC[C@]2(C)[C@H](CC[C@@H](O)[C@]2(C)O)[C@@]1(C)CC/C(=C/CO)CO	87
CN(CC(=O)Nc1ccc(Cl)cc1)S(=O)(=O)c1ccccc1	–
CCOC(=O)c1cc(-c2ccccc2)sc1NC(=S)Nc1cnn(CC)c1C(N)=O	–
COC(=O)c1c(NC(=S)Nc2ccn(C)n2)sc(C)c1-c1ccccc1	–
COC(=O)c1c(NC(=O)C2CC=CCC2C(=O)O)sc2c1CCC(c1ccccc1)C2 (stereo not given)	–
O=C(CCCCCCC(=O)Nc1ccccc1O)N/N=C/c1ccc(F)cc1	–
CC(=O)c1cc(C)c(O)c(COC2OC(CO)C(O)C(O)C2O)c1O (stereo not given)	–
O=C(O)CC(CCc1ccccc1)OC1OC(CO)C(O)C(O)C1O (stereo not given)	98
C=CCOC(=O)C1=C[C@H](c2coc3ccccc3c2=O)C[C@H](OCc2ccc(CO)cc2)O1	–
CC(C)Cc1ccc(C(C)C(=O)Nc2cccc(-c3cnco3)c2)cc1 (stereo not given)	–
O=c1c(O[C@@H]2OC[C@H](O)[C@H](O)[C@H]2O)c(-c2ccc(O)cc2)oc2cc(O)cc(O)c12	100
CCCn1nnc(NC(=O)COc2ccc(C)cc2)n1	–
O=C1C[C@@H](c2ccc(O)c(O)c2)Oc2cc(O[C@@H]3O[C@H](CO)[C@@H](O)[C@H](O)[C@H]3O)cc(O)c21	–
CCN(CC(=O)Nc1ccc(C(N)=O)cc1)S(=O)(=O)c1ccc(Br)cc1	–
O=C(CN1C(=O)c2ccccc2S1(=O)=O)Nc1ccccc1-c1ccccc1	–
C=CCOC(=O)C1=C[C@H](c2csc3ccccc23)C[C@H](OCc2ccc(CO)cc2)O1	59
CC(C)CC(=O)O[C@@H]1OC=C(CO[C@@H]2O[C@H](CO)[C@@H](O)[C@H](O)[C@H]2O)[C@H]2C[C@H](O)[C@@](C)(O)[C@@H]12	–
COc1ccccc1OCC(=O)Nc1cccc(-c2nc3ccccc3s2)c1	–
COc1c(OC)c(O)c2c(=O)c(O)c(-c3ccccc3)oc2c1OC	–
O=C(Nc1cccnc1)C1CC(c2c(F)cccc2Cl)=NO1 (stereo not given)	–
CCOc1ccc2nc(SCC(=O)Nc3cccc(C)c3C)sc2c1	–
C=CCNC(=O)[C@H]1[C@@H]2C(=O)O[C@@H](c3ccccc3)[C@@H](c3ccccc3)N2[C@@H](c2ccccc2OCCO)[C@]12C(=O)Nc1ccc(C#CC3(O)CCCCCC3)cc12	–
COc1ccc(OC)c(S(=O)(=O)N(C)CC(=O)Nc2ccccc2F)c1	–
COc1cccc(NC(=O)CSc2nnc(-c3ccccc3O)n2-c2ccccc2)c1	–
SMILES	PRC2 inh
COc1ccc(C)cc1S(=O)(=O)N(C)CC(=O)Nc1cccc(C(F)(F)F)c1	–
CCOc1ccc(-c2nc(C#N)c(NCCCN(CC)CC)o2)cc1	–
COc1ccc(C2OCC3C2CO[C@H]3c2ccc(OC)c(OC)c2)cc1OC (stereo not given in full)	–
O=C(OC1C(c2c(O)cc(O)c(C(=O)c3ccc(O)cc3)c2O)OC(CO)C(O)C1O)c1cc(O)c(O)c(O)c1 (stereo not given)	56
Cc1cccc(-c2nnc(SCC(=O)Nc3cc(C(F)(F)F)cc(C(F)(F)F)c3)n2C)c1	–
CCOC(=O)NC1c2ccccc2Sc2ccc(Cl)cc21 (stereo not given)	–
O=C(CCCCCCC(=O)Nc1ccccc1O)N/N=C/c1ccc(O)c(O)c1	–
CS(=O)(=O)N(CC(=O)NC1CCCC1)c1cc(Cl)c(Cl)cc1Cl	–
C(=C\c1ccccc1)/C=N/N1CCN(Cc2cccc3ccccc23)CC1	–
COc1cc(-c2oc3cc(O)cc(O)c3c(=O)c2O[C@@H]2O[C@H](CO)[C@@H](O)[C@H](O)[C@H]2O)ccc1O[C@@H]1O[C@H](CO)[C@@H](O)[C@H](O)[C@H]1O	–
COC(=O)c1sc(C(C)(C)C)cc1CS(=O)(=O)c1cc(C)c(Cl)cc1C	–
NC(=O)[C@@H]1[C@H]2C(=O)O[C@H](c3ccccc3)[C@H](c3ccccc3)N2[C@H](c2ccc(OCCO)cc2)[C@@]12C(=O)Nc1ccc(C#CC3(O)CCCCCC3)cc12	–
COc1ccc(Cl)cc1N(CC(=O)Nc1ccc(F)c(F)c1)S(C)(=O)=O	–
CCCC1=C(C(=O)OCC)C(c2cccnc2)n2ncnc2N1 (stereo not given)	–
O=c1c(O[C@@H]2OC[C@H](O)[C@H](O)[C@H]2O)c(-c2ccc(O)c(O)c2)oc2cc(O)cc(O)c12	69
